# Source: the supplement of paper PMC7801607
# Columns and labels:
# CHO = test: % viability of CHO cells (MTT); higher = less toxic; conditions: 48 h
# Outline: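 CHO cells were seeded at 10^6 cells/well in 200 µL and left overnight to attach. The medium was then replaced with fresh medium containing compound at 2 or 20 µM for 48 h. Survival was read colorimetrically with the tetrazolium (MTT) assay. Percent viability was expressed relative to untreated cells.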
# HepG2-A16-CD81 = test: % inhibition of HepG2 viability (CellTiter-Glo); higher = more toxic; conditions: 5 µM
# [1] = test system: Plasmodium falciparum NF54 stage IV/V gametocytes; test: % inhibition of gametocyte viability (PrestoBlue); higher = more inhibition; conditions: 48 h
# Outline: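 Stage IV/V NF54 gametocytes (2% gametocytaemia, 5% haematocrit, 100 µL/well) were exposed to compound at 1 or 5 µM. Incubation was 48 h at 37 °C, stationary and hypoxic, followed by 10 µL PrestoBlue for 2 h. Fluorescence at 612 nm was read on 70 µL of transferred supernatant. Percent inhibition of gametocyte viability was normalised to DMSO and kill controls from a single run.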
# [2] = test system: Plasmodium falciparum NF54 asexual blood stage; test: % inhibition of asexual blood stage proliferation (pLDH); higher = more inhibition; conditions: 72 h
# Outline: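 Plasmodium falciparum NF54 ring-stage cultures (1% haematocrit, 2% parasitaemia) were exposed to compound at 2 or 20 µM in 96-well plates. Incubation was 72 h at 37 °C under 4% CO2, 3% O2 and 93% N2. Survival was read colorimetrically at 620 nm with the parasite lactate dehydrogenase assay. Percent inhibition of asexual proliferation was normalised to DMSO and kill controls, and the screen was run on two separate occasions.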
# [3] = test system: Plasmodium falciparum NF54 stage IV/V gametocytes; test: % inhibition of gametocyte viability (ATP bioluminescence); higher = more inhibition; conditions: 24 h
# Outline: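 In 96-well plates, compound at 1 or 5 µM was added to 30,000 density-gradient-enriched stage IV/V NF54 gametocytes per well and incubated for 24 h at 37 °C. ATP readout used the Promega BacTiter Glo bioluminescence system. Percent inhibition of gametocyte viability comes from a single run, normalised to control wells.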
# [4] = test system: Plasmodium falciparum NF54 stage IV/V gametocytes; test: % inhibition of gametocyte viability (luciferase reporter); higher = more inhibition; conditions: 48 h
# Outline: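 Compound at 1 or 5 µM was added to stage IV/V NF54-Pfs16-GFP-Luc gametocytes (2% gametocytaemia, 2% haematocrit) and incubated stationary and hypoxic at 37 °C for 48 h. A GloMax-Multi+ reader measured luminescence over 10 s integration on 30 µL lysate plus 30 µL Promega luciferin substrate. Percent inhibition values were normalised to controls within a single run.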
# [5] = test system: Plasmodium berghei ANKA liver stage in HepG2-A16-CD81; test: % inhibition of liver stage parasite viability (luciferase); higher = more inhibition; conditions: 5 µM; 48 h
# Experimental: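 Single-concentration screen of the MMV Pandemic Response Box. P. falciparum NF54 asexual blood stages: pLDH assay, 72 h at 37 °C, 2 and 20 µM, n=2. Stage IV/V gametocytes (NF54): luciferase reporter (NF54-Pfs16-GFP-Luc, 48 h), ATP bioluminescence (24 h) and PrestoBlue (48 h) at 1 and 5 µM, n=1. P. berghei liver stage (luciferase in HepG2-A16-CD81, 48 h post infection) at 5 µM, n=4. All normalised to DMSO and kill controls as % inhibition.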
# 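Wherever % inhibition of HepG2 viability (CellTiter-Glo) is given: HepG2-A16-CD81 hepatoma cells plated as in the liver-stage assay but without sporozoites, with DMSO wells as negative and 25 µM puromycin as positive control.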
Compound,% viability of CHO cells (CHO; 2 µM),% viability of CHO cells (CHO; 20 µM),% inhibition of HepG2 viability (HepG2-A16-CD81),% inhibition of gametocyte viability ([1]; 1 µM),% inhibition of gametocyte viability ([1]; 5 µM),% inhibition of asexual blood stage proliferation ([2]; 2 µM),% inhibition of asexual blood stage proliferation ([2]; 20 µM),% inhibition of gametocyte viability ([3]; 1 µM),% inhibition of gametocyte viability ([3]; 5 µM),% inhibition of gametocyte viability ([4]; 1 µM),% inhibition of gametocyte viability ([4]; 5 µM),% inhibition of liver stage parasite viability [5]
O=C(CC1Sc2ncnn2C1=O)Nc1ccc(Br)cc1 (configuration not stated),100%,102%,-3.25%,20.1%,9.94%,24.1%,42.2%,8.79%,43.5%,< 0%,1.92%,20.8%
COC(=O)Nc1nc2cc(S(=O)c3ccccc3)ccc2[nH]1 (configuration not stated),118%,78%,12.1%,10.1%,11.8%,8.21%,7.99%,1.75%,< 0%,< 0%,< 0%,9.84%
CCCCCCC1c2ccc(O)cc2Oc2cc(O)ccc21,80.1%,49.3%,11.4%,5.99%,< 0%,-7.32%,12.9%,4.64%,15.4%,< 0%,< 0%,42.4%
CC(C)(C)NC(=O)[C@@H]1CN(Cc2cnc3occc3c2)CCN1C[C@@H](O)C[C@@H](Cc1ccccc1)C(=O)N[C@H]1c2ccccc2C[C@H]1O,99.9%,78.9%,4.33%,30.9%,51.4%,55.2%,55.9%,1.91%,< 0%,2.7%,15.5%,36%
CCC(C)n1ncn(-c2ccc(N3CCN(c4ccc(OCC5COC(Cn6cncn6)(c6ccc(Cl)cc6Cl)O5)cc4)CC3)cc2)c1=O (configuration not stated),119%,119%,26.2%,2.77%,1.55%,10.1%,83.4%,3.02%,< 0%,< 0%,< 0%,46.4%
OCCC#Cc1nc(-c2ccc(F)cc2)c(-c2ccncc2)n1CCCc1ccccc1,107%,83%,5.38%,< 0%,30.5%,15.3%,83%,1.66%,8.02%,5.66%,32.2%,36.6%
CCCCOC(=O)Nc1cc2nc(C3CCCCC3)[nH]c2cc1N(CC)CC,98.9%,101%,3.15%,< 0%,< 0%,18.6%,83.2%,< 0%,19.3%,< 0%,< 0%,62%
O=C(Nc1nnc(-c2ccc(Cl)cc2)o1)c1ccc(F)cc1,94.3%,106%,-1.68%,< 0%,0.779%,23.1%,-13.5%,< 0%,< 0%,< 0%,1.27%,63.4%
CC(N)C12CC3CC(CC(C3)C1)C2 (configuration not stated),115%,102%,-6.21%,4.36%,25%,15.8%,20.4%,7.67%,2.98%,< 0%,3.24%,-6%
CC(C)(C)c1cc(C(=O)/C(C#N)=N/Nc2cccc(Cl)c2)no1,113%,97.4%,44.1%,< 0%,< 0%,-1.08%,24.2%,< 0%,< 0%,< 0%,< 0%,51.5%
COc1ccc(C(C)(C)C)cc1NC(=O)C(=O)c1ccc(OCCN2CCOCC2)c2ccccc12,97.6%,130%,1.14%,12.9%,26.4%,29.2%,23.5%,< 0%,< 0%,6.49%,< 0%,15.1%
Cc1cccc(C)c1C(=O)Nc1nc(-c2ccccn2)cc2ccccc12,104%,17.3%,32.4%,13.5%,53.2%,79.3%,104%,73.4%,90.8%,< 0%,68.3%,73.3%
CN(C)[C@@H]1C(=O)C(C(N)=O)=C(O)[C@@]2(O)C(=O)C3=C(O)c4c(O)c(NC(=O)CN5CCCC5)cc(F)c4C[C@H]3C[C@@H]12,99.3%,125%,21%,13.1%,< 0%,72.1%,88%,< 0%,< 0%,< 0%,< 0%,-4.53%
O=C(CCCC(F)(F)F)N1CCC(c2nc(-c3nccs3)no2)CC1,113%,105%,8.03%,-0.494%,2.08%,7.54%,19.8%,0.351%,< 0%,< 0%,8.02%,-0.37%
CC(C)CCN1C(=O)C(C2=NS(=O)(=O)c3cc(NS(C)(=O)=O)ccc3N2)=C(O)[C@@H]2[C@H]3CC[C@H](C3)[C@@H]21,99.3%,109%,6.58%,9.05%,13.6%,37.2%,56.6%,< 0%,< 0%,1.44%,8.86%,47.3%
C[C@@H](c1nc(-c2ccc(C#N)cc2)cs1)[C@](O)(Cn1cncn1)c1ccc(F)cc1F,92.5%,99.8%,3.07%,12.4%,15%,-2.05%,34.3%,2.16%,< 0%,< 0%,< 0%,-4.98%
